The text below walks through data of PubChem BioAssay (EPA / NIEHS).

Structures are written as SMILES. “And” between values parts separate entries of the source, which are not always exact repeats. Equal entries are not always repeated. The source holds several records for some structures; these can differ, active in one and inactive in another. The source made the active and inactive calls. The calls were made as follows: active = hit-call score of the fitted dose curve at least 0.9, where 1 is the maximum; inactive = score below 0.9.

What all share (details): primary human HUVEC with PBMC; actives raise or lower the signal
The nature of assay [1]: BSK_LPS_PGE2: BioMAP Diversity Plus: LPS Assay for Prostaglandin E2 (PGE2) Biomarker Activity (AID 2283082).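 As to AC50: secreted prostaglandin E2 measured by ELISA in LPS-stimulated co-culture.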 A digest of the protocol: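 Primary human endothelial cells and blood mononuclear cells, co-cultured with LPS, receive test chemical; PGE2 ELISA follows at 24 h, with SRB-stained parallel cultures flagging cytotoxicity.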
Read-out in assay [2]: Macrophage colony-stimulating factor (MCSF), CSF1 (gene 1435)
The assay can be described thus: BSK_LPS_MCSF: BioMAP Diversity Plus: LPS Assay for Macrophage colony-stimulating factor (MCSF) Biomarker Activity (AID 2283083). The method, boiled down: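 Bidirectional fit versus DMSO of ELISA-measured M-CSF in co-cultured human umbilical vein endothelial cells and PBMC, sampled 24 h after dosing.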

Read-out in assay [3]: Tissue Factor, F3 (gene 2152)
Kind of assay: BSK_LPS_TissueFactor: BioMAP Diversity Plus: LPS Assay for Tissue Factor Biomarker Activity (AID 2283084). The method, boiled down: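 Read-out: CD142 ELISA, 24 h. System: LPS-driven human endothelial/PBMC co-culture. Analysis: up- or down-signal fitted against DMSO.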

Read-out in assay [4]: Tumor necrosis factor (Homo sapiens) (UniProt P01375)
The assay can be described thus: BSK_LPS_TNFa: BioMAP Diversity Plus: LPS Assay for Tumour Necrosis Factor alpha (TNFa) Biomarker Activity (AID 2283085).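 As to AC50: TNFa protein level quantified by ELISA in the co-culture.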 A digest of the protocol:
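ELISA-based TNFa endpoint in a human endothelial–PBMC co-culture sampled 24 h post-exposure. Curves were fitted in both directions using DMSO as baseline of activity.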

Read-out in assay [5]: Vascular cell adhesion molecule 1 (VCAM1), VCAM1 (gene 7412)
Kind of assay: BSK_LPS_VCAM1: BioMAP Diversity Plus: LPS Assay for Vascular cell adhesion molecule 1 (VCAM1) Biomarker Activity (AID 2283086). The method, boiled down: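 Measured by ELISA: VCAM-1 in LPS-activated HUVEC/PBMC co-cultures 24 h after treatment. Values reflect bidirectional fitting with DMSO as baseline.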

Read-out in a further assay: CD38, CD38 (gene 952)
Kind of assay: BSK_SAg_CD38: BioMAP Diversity Plus: SAg Assay for CD38 Biomarker Activity (AID 2283087). The method, boiled down:
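Measures CD38 on a human endothelial/PBMC co-culture driven by SEB and TSST-1, 24 h after compound exposure, using ELISA with fluorescence detection; DMSO defines baseline for bidirectional curve fitting.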

Read-out in the next assay: CD40, CD40 (gene 958)
Kind of assay: BSK_SAg_CD40: BioMAP Diversity Plus: SAg Assay for CD40 Biomarker Activity (AID 2283088). A digest of the protocol: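 Endpoint derived by fitting increases or decreases versus DMSO controls. CD40 is detected by fluorescence ELISA in a human vascular co-culture of endothelium and PBMC at 24 h.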

Read-out in the next assay: CD69, CD69 (gene 969)
The assay can be described thus: BSK_SAg_CD69: BioMAP Diversity Plus: SAg Assay for CD69 Biomarker Activity (AID 2283089).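 As to AC50: cell surface CD69 protein quantified by ELISA with fluorescence detection.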 A digest of the protocol:
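Endothelial/PBMC co-culture; chemical added; 24 h incubation; CD69 ELISA with fluorescence detection; bidirectional fit vs DMSO.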

Read-out in assay [6]: Monocyte Chemoattractant Protein-1 (MCP1), CCL2 (gene 6347)
Kind of assay: BSK_SAg_MCP1: BioMAP Diversity Plus: SAg Assay for Monocyte Chemoattractant Protein-1 (MCP1) Biomarker Activity (AID 2283090). A digest of the protocol: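 Values derive from bidirectional fitting of ELISA-measured MCP1 against DMSO controls. Readings were taken 24 h after dosing human vascular endothelial cells co-cultured with peripheral blood mononuclear cells under superantigen stimulation.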

Read-out in assay [7]: E-selectin (Homo sapiens) (UniProt P16581)
Kind of assay: BSK_SAg_Eselectin: BioMAP Diversity Plus: SAg Assay for Eselectin Biomarker Activity (AID 2283091). A digest of the protocol: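 Endpoint values derive from bidirectional fitting relative to DMSO, using ELISA-measured E-selectin in a human vascular co-culture (umbilical vein endothelium plus PBMC) sampled 24 h after dosing.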

Chain of Tumor necrosis factor (Homo sapiens) (P01375 whole entry, looked up): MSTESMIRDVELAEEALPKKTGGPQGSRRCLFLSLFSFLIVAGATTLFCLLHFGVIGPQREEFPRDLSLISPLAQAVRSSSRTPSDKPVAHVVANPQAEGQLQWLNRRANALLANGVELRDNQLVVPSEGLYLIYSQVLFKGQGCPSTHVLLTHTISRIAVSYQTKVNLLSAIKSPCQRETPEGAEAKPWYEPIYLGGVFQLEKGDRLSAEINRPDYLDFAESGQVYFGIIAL
Chain of E-selectin (Homo sapiens) (P16581 whole entry, looked up): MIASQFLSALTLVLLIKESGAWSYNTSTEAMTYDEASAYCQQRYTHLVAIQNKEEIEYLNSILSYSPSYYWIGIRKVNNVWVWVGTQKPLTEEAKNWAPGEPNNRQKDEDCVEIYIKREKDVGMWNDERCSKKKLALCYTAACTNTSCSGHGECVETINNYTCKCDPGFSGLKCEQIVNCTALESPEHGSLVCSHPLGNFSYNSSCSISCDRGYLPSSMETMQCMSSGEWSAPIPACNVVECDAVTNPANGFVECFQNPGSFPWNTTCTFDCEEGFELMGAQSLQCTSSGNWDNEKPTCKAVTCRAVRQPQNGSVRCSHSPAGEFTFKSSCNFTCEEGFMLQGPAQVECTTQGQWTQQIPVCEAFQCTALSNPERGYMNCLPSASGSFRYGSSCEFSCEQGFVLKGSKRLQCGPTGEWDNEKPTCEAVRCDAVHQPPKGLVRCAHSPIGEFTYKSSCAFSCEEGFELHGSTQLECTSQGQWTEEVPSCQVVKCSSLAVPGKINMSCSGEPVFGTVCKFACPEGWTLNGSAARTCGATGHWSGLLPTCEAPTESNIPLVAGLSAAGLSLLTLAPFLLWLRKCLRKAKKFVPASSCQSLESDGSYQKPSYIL

Regarding `CCOC(=O)C(C)Oc1ccc(Oc2nc3ccc(Cl)cc3o2)cc1` (stereo unspecified), the AC50 is 24.3 µM (active) in assay [1]; 23.6 µM (active) in the assay with CD38, CD38 (gene 952); 12 µM (active) with CD40, CD40 (gene 958); 20 µM (active) in assay [6]; 20 µM (active) in assay [7]. For the same molecule, the outcome was “inactive” in assay [2]; “inactive” in [3]; “inactive” in assay [4]; “inactive” in [5]; “inactive” in the assay with CD69, CD69 (gene 969).

Consider `S=C([S-])NCCNC(=S)[S-].[Mn+2]`, for which the outcome in assay [1] was “inactive”; in assay [3], “inactive”; in the assay with CD40, CD40 (gene 958), “inactive”; in the assay with CD69, CD69 (gene 969) it was “inactive”. Moreover, the AC50 in [2] was 13.2 µM (active); in [4], 20 µM (active); in assay [5], 14.7 µM (active); in the assay with CD38, CD38 (gene 952) it was 14.6 µM (active); in assay [6], 30.3 µM (active).

Regarding `CCCCCCC(C)OC(=O)COc1nc(F)c(Cl)c(N)c1Cl` (stereo unspecified), the AC50 is 20.3 µM (active) in assay [1]; 29.8 µM (active) in [2]; 35.9 µM (active) in assay [3]; 34.3 µM (active) in assay [4]; 30.8 µM (active) in assay [5]; 30.7 µM (active) in the assay with CD38, CD38 (gene 952). For the same molecule, the AC50 with CD40, CD40 (gene 958) was 29.5 µM (active); in the assay with CD69, CD69 (gene 969), 31 µM (active); in assay [6] it was 29.8 µM (active); in assay [7] it was 33 µM (active).

For the molecule `COC(=O)c1ccc(I)cc1S(=O)(=O)NC(=O)Nc1nc(C)nc(OC)n1`, the outcome in assay [1] is “inactive”; in assay [2], “inactive”; in assay [3] it was “inactive”; in assay [4] it was “inactive”; in [5], “inactive”; with CD38, CD38 (gene 952) it was “inactive”. Also, the outcome with CD40, CD40 (gene 958) is “inactive”; with CD69, CD69 (gene 969), “inactive”; in assay [6], “inactive”; in [7], “inactive”.

On to `CCCCC(CC)COC(=O)c1ccccc1C(=O)O` (stereo unspecified), for which the outcome in assay [1] is “inactive”; in assay [2] it was “inactive”; in [3] it was “inactive”; in the assay with CD38, CD38 (gene 952), “inactive”; in the assay with CD40, CD40 (gene 958), “inactive”; in the assay with CD69, CD69 (gene 969), “inactive”. The outcome in assay [6] and in assay [7] was inactive. Further, the AC50 is 21.8 µM (active) in assay [4] and 22.9 µM (active) in assay [5].

For the molecule `CC(C)CCCCCCc1ccc(O)cc1`, the AC50 in assay [1] was 6.36 µM (active); in [2] it was 9.04 µM (active); in assay [3], 12.3 µM (active); in assay [4], 7.19 µM (active); in assay [5], 10 µM (active); with CD38, CD38 (gene 952), 8.61 µM (active). For the same molecule, the AC50 is 8.59 µM (active) with CD40, CD40 (gene 958); 10.7 µM (active) with CD69, CD69 (gene 969); 6.52 µM (active) in [6]; 9.34 µM (active) in assay [7].

`CC(C)(c1ccc(O)cc1)c1ccc(O)cc1`: the AC50 in assay [1] was 16.6 µM (active) and 10.3 µM (active) and 11.1 µM (active); in assay [4], 2.8 µM (active); in [5], 25.5 µM (active) and 27 µM (active) and 20 µM (active); in the assay with CD38, CD38 (gene 952), 13.8 µM (active); in the assay with CD40, CD40 (gene 958), 20.3 µM (active) and 5.31 µM (active); in assay [6], 20 µM (active). For the same molecule, the AC50 in assay [7] was 24.9 µM (active). In addition, the outcome in assay [1] was “inactive”; in assay [2], “inactive”; in assay [3], “inactive”; in assay [4] it was “inactive”; in assay [5], “inactive”; in the assay with CD38, CD38 (gene 952) it was “inactive”. Also, the outcome with CD40, CD40 (gene 958) was “inactive”; with CD69, CD69 (gene 969), “inactive”; in assay [6] it was “inactive”; in assay [7], “inactive”.

On to `CC1(C)C(C=C(Cl)Cl)C1C(=O)OCc1cccc(Oc2ccccc2)c1` (stereo unspecified), for which the AC50 is 4.13 µM (active) in [1]; 4.63 µM (active) in [2]; 14.7 µM (active) in the assay with CD69, CD69 (gene 969). The outcome in [3] is “inactive”; in assay [4], “inactive”; in [5] it was “inactive”; in the assay with CD38, CD38 (gene 952), “inactive”; in the assay with CD40, CD40 (gene 958) it was “inactive”; in [6], “inactive”. Further, the result in assay [7] was inactive.

On to `COC(=O)CSc1cc(N=c2sc(=O)n3n2CCCC3)c(F)cc1Cl`, for which the outcome in [1] is “inactive”; in assay [2] it was “inactive”; in [3], “inactive”; in assay [5], “inactive”; in the assay with CD38, CD38 (gene 952), “inactive”; with CD40, CD40 (gene 958), “inactive”. The outcome with CD69, CD69 (gene 969) is “inactive”; in [6] it was “inactive”; in [7], “inactive”. The AC50 in [4] is 9.6 µM (active).

With `CCN(CC)C(=O)c1cccc(C)c1`, the outcome was “inactive” in assay [1]; “inactive” in assay [2]; “inactive” in assay [3]; “inactive” in [4]; “inactive” in [5]; “inactive” with CD38, CD38 (gene 952). The outcome with CD40, CD40 (gene 958) is “inactive”; in the assay with CD69, CD69 (gene 969), “inactive”; in assay [6] it was “inactive”; in assay [7] it was “inactive”.

For the molecule `c1ccc(Nc2ccccc2)cc1`, the AC50 is 3.51 µM (active) in assay [1] and 13 µM (active) in [4]. Moreover, the outcome in assay [2] is “inactive”; in assay [3], “inactive”; in assay [5], “inactive”; in the assay with CD38, CD38 (gene 952), “inactive”; with CD40, CD40 (gene 958) it was “inactive”; with CD69, CD69 (gene 969) it was “inactive”. The outcome in assay [6] and in assay [7] was inactive.

For the molecule `C#CCOC(=O)[C@@H](C)Oc1ccc(Oc2ncc(Cl)cc2F)cc1`, the outcome in [1] is “inactive”; in [2], “inactive”; in [3], “inactive”; in [4], “inactive”; in [5], “inactive”; with CD38, CD38 (gene 952) it was “inactive”. The outcome was “inactive” in the assay with CD40, CD40 (gene 958); “inactive” with CD69, CD69 (gene 969); “inactive” in [6]; “inactive” in [7].

Regarding `CCOC(=O)[C@H](C)Oc1ccc(Oc2nc3ccc(Cl)cc3o2)cc1`, the AC50 is 8.85 µM (active) in assay [1] and 29.9 µM (active) with CD38, CD38 (gene 952). The outcome in assay [2] is “inactive”; in assay [3], “inactive”; in [4], “inactive”; in [5] it was “inactive”; in the assay with CD40, CD40 (gene 958) it was “inactive”; in the assay with CD69, CD69 (gene 969) it was “inactive”. Further, the result in assay [6] and in assay [7] was inactive.

Regarding `Cc1nn(C)c(Oc2ccccc2)c1C=NOCc1ccc(C(=O)OC(C)(C)C)cc1`, the AC50 in assay [1] was 1.11 µM (active); in assay [2] it was 3.48 µM (active); in assay [5], 9.84 µM (active); with CD38, CD38 (gene 952), 5.76 µM (active); with CD40, CD40 (gene 958), 6.66 µM (active); with CD69, CD69 (gene 969), 4.1 µM (active). Besides, the AC50 in assay [6] is 7.6 µM (active); in [7], 4.27 µM (active). For the same molecule, the result in [3] and in [4] was inactive.
